A549 viability: Nrf2 qHTS screen for inhibitors: counterscreen for cytotoxicity | A549 ARE-Fluc cells, CellTiter-Fluor viability, 18-24 h | Potency, µM (doses to about 46 µM), most hits filed as inhibitors | 390,000 compounds, 0.16% hits | AID 504648, 2011
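Cytotoxicity counterscreen: CellTiter-Fluor fluorescence was measured in A549 ARE_Fluc cells after 18-24 h of compound exposure in a concentration series. The subsequent BugLite luminescent read reports ARE-luciferase activity.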
Nrf2 block: Nrf2 qHTS screen for inhibitors; A549 ARE-Fluc reporter, luciferase luminescence, 18-24 h; Potency, µM (highest dose often 46 µM), most hits filed as inhibitors; 360,000 compounds, 2.1% hits; AID 504444, 2011; further: nearly all actives have a fitted effect of over 60% in size
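Quantitative HTS in A549 cells stably bearing an antioxidant response element-firefly luciferase construct. Inhibition of Nrf2-driven transcription was scored by luminescence after 18-24 h of compound exposure at 37 °C.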
Nrf2 ARE act: qHTS of Nrf2 Activators | 410,000 compounds, 0.31% hits | Potency, µM (doses to about 46.1 µM), actives largely listed as activators | AREc32 ARE-luciferase reporter (MCF7-derived line), luminescence, 24 h; further: nearly all actives have a fitted effect of over 65% in size
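Quantitative high-throughput format: AREc32 reporter cells, 1000 per well, received compound by pin transfer and were incubated 24 hr at 37 deg C, 5% CO2, before Steady-Glo luminescence detection.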
ELG1 DNA repair: qHTS screen for small molecules that inhibit ELG1-dependent DNA repair in human embryonic kidney (HEK293T) cells expressing luciferase-tagged ELG1; HEK293T ELG1-luciferase reporter, luminescence, 16 h; DNA damage induced by 5-fluorouridine; 330,000 compounds, 2.3% hits; Potency, µM (top dose mostly 46.1 µM), hits mostly inhibitors; further: nearly all actives have a fitted effect of over 55% in size
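HEK293T cells expressing luciferase-tagged ELG1 (2,000/well) received 5-Fluorouridine plus compound or DMSO for 16 hr at 37 °C. Luciferase was read by ONE-Glo luminescence after 30 min at room temperature.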
Of the large screens only hits and unclear results are named; the others gave an inactive call. Most compounds without a hit are left out; they make up all but 3.7% or so of the library. The call rests on the fitted dose curve; in most records, active means well fitted curve in the direction sought with a large enough effect; inconclusive means small, poorly fitted or top-dose-only effect, or another doubt; inactive means no such curve, though single readings can be large; an effect the other way counts as inactive or inconclusive.

CC1(C)Cc2c(c(N3CCOCC3)nc3snc(N)c23)CO1	none
Cc1ccc(COC(=O)c2[nH]c3c(c2C)C(=O)CC(c2ccc(Cl)cc2)C3)cc1 (configuration not stated)	none (no result: ELG1 DNA repair)
Cn1cc(CCNC(=O)CC2C(=O)NCCN2Cc2cccc(Oc3ccccc3)c2)cn1 (configuration not stated)	Nrf2 block 15µM
O=C(CN(Cc1ccco1)Cc1ccco1)Nc1cc(S(=O)(=O)N2CCCCC2)ccc1Cl	Nrf2 block inconclusive, ELG1 DNA repair 26µM
Cc1cccc(C)c1OCCCCn1c(C2CC(=O)N(c3ccc(F)cc3)C2)nc2ccccc21 (configuration not stated)	A549 viability inconclusive, Nrf2 block 20.6µM (no result: ELG1 DNA repair)
O=C(Cc1csc(-c2cccc(Cl)c2)n1)Nc1cccc(S(=O)(=O)NC2=NCCC2)c1	Nrf2 block 23.1µM, ELG1 DNA repair inconclusive
CCCOc1cccc(-c2cc(C(=O)N/N=C/c3ccccn3)c3ccccc3n2)c1	Nrf2 block inconclusive
O=C(CNC(=O)c1cccc(OC(F)F)c1)Nc1ccc(Cl)cc1	Nrf2 block 26µM
CCOc1ccc(C(C)=O)cc1COC(=O)CCc1cc(OC)c(OC)c(OC)c1	none
CCOc1ccccc1Nc1ccnc2cc(Cl)ccc12	none
CN(CC(=O)Nc1ccc(Br)cc1)S(=O)(=O)c1cccc2nsnc12	Nrf2 block inconclusive (no result: ELG1 DNA repair)
Cc1cc(C)cc(CC(Cc2nc3ccccc3[nH]2)c2nc3ccccc3[nH]2)c1 (configuration not stated)	A549 viability inconclusive, Nrf2 block inconclusive, ELG1 DNA repair inconclusive
CN1OC[C@@H]2CN(Cc3ccccc3)[C@H](c3cccc(-c4ccc(C#N)cc4)c3)C[C@@H]21	none (no result: ELG1 DNA repair)
CCOC(=O)[C@@H]1[C@H]2COc3cc(OC)ccc3[C@H]2N2C(=O)N(c3ccc(C(F)(F)F)cc3)C(=O)[C@]12C	Nrf2 block 20.6µM, ELG1 DNA repair 23.1µM
Nc1ccc(CCCC(=O)NCc2cccnc2)cc1	none (no result: A549 viability, Nrf2 block, ELG1 DNA repair)
COc1ccc(S(=O)(=O)Cc2ccc(C(=O)NC3CC3)o2)cc1	none
CCn1cc(C(=O)OCC(=O)Nc2cccc(C(C)=O)c2)c(=O)c2ccc(C)nc21	none (no result: ELG1 DNA repair)
O=C(Nc1cc(C(F)(F)F)ccc1Cl)C(O)Cc1ccccc1 (configuration not stated)	none (no result: Nrf2 ARE act, ELG1 DNA repair)
CCC(C)(C)NS(=O)(=O)c1cc(-c2cc(C)no2)ccc1C	none (no result: ELG1 DNA repair)
COc1ccc(N2CC(C(=O)Nc3ccc(S(=O)(=O)N4CCCCC4)cc3)CC2=O)cc1 (configuration not stated)	Nrf2 block 21µM
CCC[C@@H]1CCCO[C@@](C(=O)NCCN2CCOCC2)(C(F)(F)F)C1	none (no result: ELG1 DNA repair)
O=C(NCc1ccco1)c1ccc2c(=O)n(CC3CCCO3)c(=S)[nH]c2c1 (configuration not stated)	Nrf2 block inconclusive, ELG1 DNA repair 13µM
CC(C)(C)n1nnnc1C(c1ccc(C(F)(F)F)cc1)N(Cc1ccccc1)Cc1ccco1 (configuration not stated)	Nrf2 block 14.6µM
Cc1cc(C)c(C(=O)/C=C/c2ccc(C(C)C)cc2)c(=O)[nH]1	Nrf2 block 18.4µM, ELG1 DNA repair 20.6µM
Cc1cc2c(s1)c1cnn(Cc3cccc(C(F)(F)F)c3F)c(=O)c1n2C	none (no result: Nrf2 ARE act, ELG1 DNA repair)
CSc1nc2nc3c(cc2c(=O)n1-c1cccc(C)c1)COC(C)(C)C3	Nrf2 block inconclusive, ELG1 DNA repair 21µM
O=C(Cc1ccc(NC(=O)N2CCCCc3ccccc32)cc1)NCc1cccc(Br)c1	none (no result: ELG1 DNA repair)
CN1CC(c2ccc(Cl)c(Cl)c2)[C@@]2(COc3ccccc3C2=O)[C@@]12C(=O)Nc1ccccc12 (some centres not stated)	A549 viability inconclusive, Nrf2 block 18µM
CCC(CC)C(=O)N(C)c1c(C)nc2c(OCc3ccc(OC(F)F)cc3)cccn12	none (no result: A549 viability, Nrf2 block, ELG1 DNA repair)
CC(=O)OCC(=O)C1(O)CCC2C3CC(C)C4=CC(=O)C=CC4(C)C3=CCC21C (configuration not stated)	Nrf2 block 2.1µM (no result: ELG1 DNA repair)

Screening results: PubChem BioAssay, National Center for Advancing Translational Sciences (NCATS)
